Screens from PubChem BioAssay.
An excerpt weighted towards active compounds, which were near 18% of everything screened.
RORgamma inh: ROR gamma (mouse) transcription inhibition. actives 5.4% (n = 310,000). Potency, µM (doses to about 53.6 µM), for the others: at the top dose activity change, negative = inhibition, hits mostly inhibitors. P51450. Drosophila S2 Gal4-RORgamma UAS-luciferase reporter, 20 h; further: potency means the concentration at half of the fitted maximal effect; nearly all actives have a fitted effect of over 60% in size
Target sequence (P51450 whole entry, looked up, the tested form may be a part): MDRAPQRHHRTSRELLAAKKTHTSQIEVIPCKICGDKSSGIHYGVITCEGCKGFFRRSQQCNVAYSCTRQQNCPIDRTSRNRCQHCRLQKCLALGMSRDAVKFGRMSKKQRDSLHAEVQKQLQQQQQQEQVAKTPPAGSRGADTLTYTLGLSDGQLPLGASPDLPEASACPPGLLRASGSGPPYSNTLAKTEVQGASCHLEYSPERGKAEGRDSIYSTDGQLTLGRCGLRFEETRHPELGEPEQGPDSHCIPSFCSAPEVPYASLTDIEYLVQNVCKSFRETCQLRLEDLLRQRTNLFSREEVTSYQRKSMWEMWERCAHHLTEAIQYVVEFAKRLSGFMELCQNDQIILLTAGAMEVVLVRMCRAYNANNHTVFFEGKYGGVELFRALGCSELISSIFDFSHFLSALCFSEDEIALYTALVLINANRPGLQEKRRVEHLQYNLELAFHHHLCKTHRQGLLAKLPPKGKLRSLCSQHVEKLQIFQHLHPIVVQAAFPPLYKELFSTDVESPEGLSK
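ROR gamma transcriptional activity was tracked as Gal4-UAS luciferase output in stably transfected Drosophila Schneider cells, with compound added 1 hr before 700 uM copper sulfate induction and a 20 hr ambient-temperature incubation.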
LDHA inh: inhibitors of human lactate dehydrogenase A | P00338 | actives 0.15% (n = 480,000) | activity change, % (values are at about 110 or 230 µM) | purified LDHA, NADH/diaphorase-resazurin fluorescence; stronger effect = lower value; in the data active means activity change below about -30%; inconclusive means mostly about -25% to -30%;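 further: plate controls were DMSO wells for no effect and wells without enzyme for full effect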
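LDH5 2 nM; NADH 0.06 mM, pyruvate 0.2 mM; 200 mM Tris pH 7.4, EDTA, Tween-20; 5 min RT. Detection: diaphorase 0.133 mg/mL + resazurin 37 µM, fluorescence ex540/em590 at 0 and 20 min; normalized to enzyme-free and DMSO wells.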
Gal4-VP16 FLuc: inhibits Gal4-VP16 luciferase reporter, ROR gamma counter-screen | actives 3.5% (n = 310,000) | Drosophila S2 Gal4-VP16 UAS-luciferase, luminescence, 20 h | Potency, µM (series often up to 53.6 µM), for the others: top-dose activity, negative = inhibition, actives largely listed as inhibitors;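 further: Gal4-VP16 expression switched on by copper sulfate through the metallothionein promoter; potency means the concentration at half of the fitted maximal effect; nearly all actives have a fitted effect of over 50% in size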
DT40 TDP1 no CPT: qHTS for Inhibitors of human tyrosyl-DNA phosphodiesterase 1 (TDP1): qHTS in cells in absence of CPT; DT40 Tdp1-/- hTDP1 cells, no CPT, ATP luminescence, 48 h; Potency, µM (highest dose often 46.2 µM), without a hit: at the highest dose activity change, negative = growth inhibition, hits mostly inhibitors; actives 15% (n = 420,000); further: potency means the concentration at half of the fitted maximal effect; nearly all actives have a fitted effect of over 55% in size
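Camptothecin absent (DMSO only). Human TDP1-complemented DT40 knockout cells, 400 cells/well, 37 °C for minimum 48 hr; ATP measured via CellTiter-Glo, 30 min dark incubation, luminescence.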
DT40 TDP1 CPT: growth inhibition of DT40 Tdp1-/-;hTDP1 cells with camptothecin (screen for TDP1 inhibitors) | chicken DT40 Tdp1-/-;hTDP1 cells + 20 nM CPT, ATP luminescence, 48 h | Potency, µM (doses to about 46.2 µM), for inactives: top-dose activity change, negative = growth inhibition, usual class: inhibitors | actives 12% (n = 420,000); further: potency means the concentration at half of the fitted maximal effect; nearly all actives have a fitted effect of over 55% in size
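Chicken DT40 Tdp1-/- cells stably complemented with human TDP1 were seeded at 400 cells/well in medium containing 20 nM camptothecin, exposed to pin-transferred compounds, and grown at 37 °C for at least 48 hr. Viability was read as ATP luminescence.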
IL1B secr inh: blocks inflammasome-driven IL-1 beta release. actives 4.7% (n = 360,000). AID 743279. THP-1 LPS/ATP IL-1B secretion, AlphaLISA, 16 h; stronger effect = lower value. activity change, % at 57.5 µM; in the data active means activity change below about -50%; inconclusive means mostly about -30% to -49%
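Secreted IL-1B measured by AlphaLISA bead assay after 16 h compound exposure of THP-1 cells; compounds (final up to 57.5 uM) added 1 h before LPS (250 ng/mL) and ATP (1.25 mM) stimulation; lower signal means less secretion.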
The depositor's hits bear a star; ! = a repeat was not active; [ ] = dose if it differs, or a comment. Unless noted, the call rests on the fitted dose curve; in most records, active means well fitted curve in the direction sought with a large enough effect; inconclusive means small, poorly fitted or top-dose-only effect, or another doubt; inactive means no such curve, though single readings can be large; an effect the other way counts as inactive or inconclusive. Unless noted, on the % scale 0 is the no-effect control and ±100 the full control effect.

`Cc1csc(CNC(=O)N(C)Cc2ccc3c(c2)OCO3)n1` gave LDHA inh -12.
Cc1ccc2nc(NC(=S)NC(=O)c3ccco3)sc2c1 was read as RORgamma inh 0.28µM*, LDHA inh -10, Gal4-VP16 FLuc 3.5µM*, DT40 TDP1 no CPT 3.3µM*, DT40 TDP1 CPT 5.2µM* and IL1B secr inh 12.
CCc1ccc(/C=C2\Oc3cc(OC(=O)N4CCOCC4)ccc3C2=O)cc1 was read as RORgamma inh inconclusive, LDHA inh -2, Gal4-VP16 FLuc inconclusive, DT40 TDP1 no CPT 15µM*, DT40 TDP1 CPT inconclusive and IL1B secr inh -2.
For Cn1cc(S(=O)(=O)N2CCC(C(=O)Nc3cccc(F)c3)CC2)cc1C(N)=O the results were LDHA inh -30*.
O=C(CN1CCN(c2ccc(F)cc2)CC1)N1N=C(c2cc3ccccc3o2)CC1c1ccco1 (stereo unspecified) was read as LDHA inh 9.
Screening CC(=O)Nc1nc2ccc(NC(=O)c3ccco3)cc2s1 returned RORgamma inh 3%, LDHA inh -2, Gal4-VP16 FLuc 10%, DT40 TDP1 no CPT 18µM*, DT40 TDP1 CPT inconclusive and IL1B secr inh -25.
`COC(=O)N/N=C(\C)c1ccc(OC(F)F)cc1` gave RORgamma inh 6%, LDHA inh -6, Gal4-VP16 FLuc -15%, DT40 TDP1 no CPT 3%, DT40 TDP1 CPT 18% and IL1B secr inh -9.
`O=C(N/N=C/c1cccc(C(F)(F)F)c1)c1cc2c(s1)-c1ccccc1CC2` gave RORgamma inh -1%, LDHA inh 0, Gal4-VP16 FLuc -2%, DT40 TDP1 no CPT inconclusive, DT40 TDP1 CPT inconclusive and IL1B secr inh 0.
For Cc1cc([N+](=O)[O-])ccc1NCc1ccccc1[N+](=O)[O-] the results were RORgamma inh 17%, LDHA inh -10, Gal4-VP16 FLuc -9%, DT40 TDP1 no CPT -24%, DT40 TDP1 CPT -15% and IL1B secr inh -71*.
CCCn1c(=S)[nH]c2ccccc2c1=O was read as RORgamma inh 2.8µM*, LDHA inh -10, Gal4-VP16 FLuc 7.9µM*, DT40 TDP1 no CPT inconclusive, DT40 TDP1 CPT -20% and IL1B secr inh -17.
`Cc1cc(C(=O)N2CCc3ccccc32)n(-c2ccccc2)n1` gave RORgamma inh -28%, LDHA inh -4, Gal4-VP16 FLuc 16%, DT40 TDP1 no CPT 18µM*, DT40 TDP1 CPT inconclusive and IL1B secr inh 36.
For COc1ccc(C)cc1NC(=O)CSc1nc2ccsc2c(=O)n1-c1ccccc1 the results were LDHA inh -20.
O=C(Cn1c(-c2cscn2)nc2ccccc21)Nc1ccc2ccccc2c1 was read as RORgamma inh inconclusive, LDHA inh -8, Gal4-VP16 FLuc 14%, DT40 TDP1 no CPT inconclusive, DT40 TDP1 CPT 14µM* and IL1B secr inh 1.
Screening CCCN(CCC)C(=O)Cn1c(=O)n(-c2ccc(C)cc2)c(=O)c2ccc(C(=O)NCc3ccccc3Cl)cc21 returned LDHA inh 4, DT40 TDP1 no CPT inconclusive and DT40 TDP1 CPT inconclusive.
`O=C(NN1C(=O)/C(=C/C=C/c2ccccc2)SC1=S)c1ccncc1` gave RORgamma inh -2%, LDHA inh -7, Gal4-VP16 FLuc -7%, DT40 TDP1 no CPT -29%, DT40 TDP1 CPT -9% and IL1B secr inh -72*.
Screening O=C(NC(=S)Nc1ccccc1C(F)(F)F)c1ccccc1F returned RORgamma inh 6.3µM*, LDHA inh -1, Gal4-VP16 FLuc inconclusive, DT40 TDP1 no CPT inconclusive, DT40 TDP1 CPT -4% and IL1B secr inh 0.
For Cc1cccc(-c2noc(CN(C(=O)c3ccc(C)c(C)c3)C(C)C)n2)c1 the results were LDHA inh 6, DT40 TDP1 no CPT 3.7µM* and DT40 TDP1 CPT 5.2µM*.
For CCOc1c(OC)cccc1-c1nc2ccccc2s1 the results were LDHA inh -4.
For CCOc1ccc(NC(=O)c2ccccc2)cc1 the results were LDHA inh 2.
For CNc1snc(C)c1C(=O)OC(C)C(=O)c1ccc(F)cc1 (stereo unspecified) the results were LDHA inh -6, DT40 TDP1 no CPT 21µM*, DT40 TDP1 CPT 18µM* and IL1B secr inh -20.
CC(C)N1CCN(CC2COc3ccccc3O2)CC1 (stereo unspecified) was read as RORgamma inh -6%, LDHA inh 0, Gal4-VP16 FLuc 8%, DT40 TDP1 no CPT -9%, DT40 TDP1 CPT 0% and IL1B secr inh -4.
Cn1c(=O)c2[nH]c(COc3ccc(C(C)(C)C)cc3)nc2n(C)c1=O was read as RORgamma inh -3%, LDHA inh -2, Gal4-VP16 FLuc inconclusive, DT40 TDP1 no CPT 4.6µM*, DT40 TDP1 CPT 8.2µM* and IL1B secr inh 38.
COc1ccc(N2CCN(C(=O)c3ccc(-c4nc5ccccc5s4)o3)CC2)cc1 was read as LDHA inh -1, DT40 TDP1 no CPT 12µM*, DT40 TDP1 CPT 16µM* and IL1B secr inh 44.
Screening COc1ccc(C(=O)C(C(=O)C(F)(F)F)C23CC4CC(CC(C4)C2)C3)cc1OC (stereo unspecified) returned LDHA inh 14.
`CC(=O)N1CCCc2cc(S(=O)(=O)N3CCC(C(=O)NCc4ccccc4Cl)CC3)ccc21` gave LDHA inh 1, DT40 TDP1 no CPT 23µM* and DT40 TDP1 CPT inconclusive.
`COc1cc(C(CCN2CCCC(C)C2)c2c(OC)cc(OC)c3c(-c4ccccc4)cc(=O)oc23)cc(OC)c1OC` (stereo unspecified) gave RORgamma inh inconclusive, LDHA inh 1, Gal4-VP16 FLuc inconclusive, DT40 TDP1 no CPT 18µM*, DT40 TDP1 CPT inconclusive and IL1B secr inh -10.
`COc1ccc(C(NC(=O)Cc2n[nH]c(=O)c3ccccc23)c2ccccc2)cc1` (stereo unspecified) gave LDHA inh 1.
Screening CCN(CC)S(=O)(=O)c1ccc(NS(=O)(=O)c2ccc(C(C)C)cc2)cc1 returned LDHA inh 6.
Screening O=C(NCC1CCCO1)c1cccc2c1C(=O)c1ccc(N3CCC(Cc4ccccc4)CC3)cc1S2(=O)=O (stereo unspecified) returned LDHA inh -15, DT40 TDP1 no CPT 21µM*, DT40 TDP1 CPT inconclusive and IL1B secr inh 43.
